Mcl1 Bid PPI = Mcl-1/Bid interaction inhibition; TR-FRET Mcl-1/Bid-Dy647 peptide binding, 1536-well; hit rate 0.97% among 220,000; Q07820; inhibition, % at 21.7 µM;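 active means compounds that cut the binding signal by more than half at the single screening dose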;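 further: His-tagged Mcl-1 with europium anti-His antibody binding Bid BH3 peptide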
Target sequence (Q07820 whole entry, looked up): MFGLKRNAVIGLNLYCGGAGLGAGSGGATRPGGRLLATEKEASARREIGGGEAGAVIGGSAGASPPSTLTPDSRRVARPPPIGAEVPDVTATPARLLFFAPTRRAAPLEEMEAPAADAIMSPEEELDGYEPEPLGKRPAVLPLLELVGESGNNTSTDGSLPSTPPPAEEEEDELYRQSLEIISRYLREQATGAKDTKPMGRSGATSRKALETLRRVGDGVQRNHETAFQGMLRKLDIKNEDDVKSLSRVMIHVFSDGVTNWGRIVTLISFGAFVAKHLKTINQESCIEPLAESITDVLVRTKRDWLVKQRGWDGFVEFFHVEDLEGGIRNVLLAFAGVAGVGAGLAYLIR
Hck-Nef inh = blocks Nef-activated human Hck kinase. P08631. Recombinant Hck-YEEI plus Nef, Z-Lyte FRET kinase assay. inhibition, % at 20 µM. hit rate 0.68% among 220,000;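 active means Hck-Nef kinase inhibition above about 50%, limit read from the data; inactive means inhibition below that limit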
Mcl1-Noxa inh = Mcl-1/Noxa interaction inhibition; AID 1022; TR-FRET Mcl-1/Noxa peptide binding, 2 h; Q07820; hit rate 1.5% among 220,000; inhibition, % at 21.7 µM;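 active means compounds that cut the protein-peptide binding signal by more than 50% relative to plate controls in a single-dose test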;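 further: His-tagged Mcl-1 with rhodamine Noxa BH3 peptide and terbium anti-His antibody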
14-3-3 Bad PPI = disrupts binding of bovine 14-3-3 zeta to phospho-Bad peptide; P63103; TR-FRET 14-3-3zeta/Dy647-pBad peptide displacement, 1 h; inhibition, % at 21.7 µM; hit rate 0.71% among 220,000;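 active means inhibition above about 70%, limit read from the data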
Pf gamet viab = P. falciparum stage V gametocyte viability inhibition. hit rate 0.065% among 150,000. P. falciparum stage V gametocytes, ATP luminescence, 24 h. inhibition, % at 10.9 µM;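 active means inhibition above the mean plus 3 SD of compounds within the control limits, set per campaign, cut at about 38% in these data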
Mcl-1 Bim block = human Bim-Mcl-1 interaction inhibition | Q07820 | inhibition, % at 10 µM | hit rate 0.1% among 190,000 | Bead-based flow cytometry, Bim peptide-Mcl-1 binding; in the data active means inhibition above about 40%
Each line names hits and unclear results; the compound was inactive in the other large screens; [ ] = dose if it differs, or a comment. Only some compounds are listed: those with a hit (about 2.9% of all), similar ones and a draw of the others.

CCOC(=O)c1ccc(N2C(=O)CC(N3CCN(C/C=C/c4ccccc4)CC3)C2=O)cc1 (centres undefined)	none (no result: Pf gamet viab)
CC(NC(=O)Cn1cnc2c1c(=O)n(C)c(=O)n2C)c1ccccc1 (centres undefined)	Mcl1 Bid PPI 94 (no result: Pf gamet viab)
CCOc1cccc(CNCCO)c1OCc1ccc(Cl)cc1Cl	Mcl1 Bid PPI 72
CCN1CCN(CC(=O)c2cc(Cl)ccc2Cl)CC1	none
CC(C)(C)NC(=O)NC(=O)COC(=O)CNC(=O)c1cc(Cl)cc([N+](=O)[O-])c1	Pf gamet viab 42
COc1ccc(/C=C(\C#N)C(=O)NCCc2ccccc2)cc1OCc1ccccc1	none
Cc1cccc(NC(=S)c2nc3ccccc3s2)c1	Mcl1 Bid PPI 103
O=C(Cc1cccs1)Nc1nnc(CCc2ccccc2)s1	none
CC(C)n1c(O)c(/C=C2\C=NN=C2c2ccccc2)sc1=S	Mcl1-Noxa inh 66.5 (no result: Mcl-1 Bim block)
Cc1nnc2n1NC(c1ccc(Cl)cc1)C(C(=O)N(C)C1CCCCC1)S2 (centres undefined)	14-3-3 Bad PPI 127[fluorescence artefact?] (no result: Pf gamet viab)
CCOC(=O)c1nn(-c2ccccc2)c(=O)c2c(N)scc12	none (no result: Pf gamet viab)
CN(C)c1ccc(NC2=C(Cl)C(=O)c3ccccc3C2=O)cc1	Mcl1-Noxa inh 100
O=S(=O)(NCc1ccccc1)c1cccc(S(=O)(=O)N2CCOCC2)c1	Mcl1 Bid PPI 81
CN(C)C(=O)c1noc2cc([N+](=O)[O-])ccc12	none
Cc1cc(C(=O)CN2C(=O)NC(CC(C)C)C2=O)c(C)n1-c1ccccc1F (centres undefined)	none (no result: Pf gamet viab)
CN(C)c1ccc(-c2nn3c(-c4ccc(Cl)cc4Cl)nnc3s2)cc1	Mcl1 Bid PPI 93.3, Mcl1-Noxa inh 87.1 (no result: Pf gamet viab)
COc1ccc(OC)c(CC(NC(C)=O)C(=O)NC2CCN(c3c(Cc4ccccc4)c(C)nc4ncnn34)CC2)c1 (centres undefined)	none (no result: Pf gamet viab)
O=C(Oc1cccc2c(=O)[nH]ccc12)c1ccccc1	14-3-3 Bad PPI 78
O=C(CSc1ccccn1)Nc1ccc2c(c1)C(=O)c1ccccc1C2=O	Mcl1 Bid PPI 77, Mcl1-Noxa inh 72 (no result: Pf gamet viab)
COC(=O)c1cc(Nc2cc(C)c3ccc(O)cc3n2)cc(C(=O)OC)c1	none (no result: Mcl-1 Bim block)
O=S(=O)(c1ccc2c(c1)oc1ccccc12)N1CCOCC1	14-3-3 Bad PPI active[fluorescence artefact?]
C=CCc1c(C)c(C#N)c2nc3ccccc3n2c1N1CCCCC1	none (no result: Mcl-1 Bim block)
COc1cc(/C=N/NC(=O)c2ccc(COc3ccccc3Cl)o2)cc(Br)c1O	Mcl1-Noxa inh 72.6 (no result: Pf gamet viab)
CCn1c(=O)c2cc(C(=O)Nc3ccc(OC)cc3OC)sc2c2ccccc21	none (no result: Mcl-1 Bim block)
CCOC(=O)c1cc2c(=O)n3cccc(C)c3nc2n(Cc2ccco2)c1=NC(=O)c1ccccc1	none
CCOC(=O)c1ccc(NC(=O)C2CCC(CNc3c(N4CCOCC4)c(=O)c3=O)CC2)cc1 (centres undefined)	none (no result: Mcl-1 Bim block)
COC(=O)c1cccc(NC(=O)C(C)N2C(=O)c3ccccc3C2=O)c1 (centres undefined)	none
Cc1ccc(C(=O)Nc2sc(C)c(-c3ccccc3)c2C(N)=O)cc1[N+](=O)[O-]	none (no result: Pf gamet viab)
C=CCOc1c(Br)cc(C2C3=C(CCCC3=O)N(C)C3=C2C(=O)CCC3)cc1OCC	Hck-Nef inh 53
COc1ccc(Br)cc1C(=O)Nc1ccccc1N1CCCC1	none (no result: Mcl1 Bid PPI, Hck-Nef inh, Mcl1-Noxa inh, 14-3-3 Bad PPI, Mcl-1 Bim block)
Cc1c(NC(=O)COC(=O)c2c3c(nc4ccccc24)CCCC3)c(=O)n(-c2ccccc2)n1C	none
NS(=O)(=O)c1ccc(N/N=C/c2ccc(O)c(O)c2O)c([N+](=O)[O-])c1	Mcl1 Bid PPI 95, Hck-Nef inh 51, 14-3-3 Bad PPI 89 (no result: Mcl-1 Bim block)
CN1CCc2cccc3c2[C@@H]1Cc1ccc(O)c(O)c1-3	Mcl1-Noxa inh 91.6 (no result: Pf gamet viab)
N#CC1=C(S)N(c2ccccc2)C(c2ccc(-c3cccc(Cl)c3)o2)NC1=O (centres undefined)	Mcl1-Noxa inh 69
O=C(c1cc2c(=O)n3ccccc3nc2s1)N1CCOCC1	none (no result: Mcl1 Bid PPI, Mcl1-Noxa inh, 14-3-3 Bad PPI)
COc1ccc(C(=O)NC(C)c2nnc(SCC(=O)Nc3nc(C)cs3)n2C)cc1 (centres undefined)	none
CC(C(=O)N1CCCc2ccccc21)N1C(=O)c2ccccc2C1=O (centres undefined)	none
O=C(Oc1ccc[nH]c1=O)c1cccc(Cl)c1	none (no result: Pf gamet viab, Mcl-1 Bim block)
CN1CCN(c2cc(-c3ccccc3)nc3cc(-c4ccc(F)cc4)nn23)CC1	Mcl1-Noxa inh 52

Screens as filed in PubChem.
